Reference: PubChem BioAssay (NCATS)
Results filed as inconclusive are left out. The source made the active and inactive calls. Calls come from the whole dose curve; as a rule, active = well fitted curve in the direction sought with a large enough effect; inconclusive = small, poorly fitted or top-dose-only effect, or another doubt; inactive = no such curve, though single readings can be large; an effect the other way counts as inactive or inconclusive.

Assays:
[1] = qHTS of pediatric cancer cell lines to identify multiple opportunities for drug repurposing: Primary screen for BT-12 cells (AID 1347101); note: nearly all actives have a fitted effect of over 25% in size; note: potency is the fitted concentration of half-maximal effect
Summary of the method: (§1)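 Cells (500-1,000/well) rested 5 h, then received compounds for 48 h; metabolically active cells were measured by CellTiter-Glo luminescence. Final concentrations spanned up to 46 µM (MIPE, 11-point) or 0.59 nM-46 µM (NPC, 8-point) in primary screens, 11-point in follow-ups.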

[2] = qHTS of pediatric cancer cell lines to identify multiple opportunities for drug repurposing: Primary screen for OHS-50 cells (AID 1347103); note: nearly all actives have a fitted effect of over 40% in size; note: potency is the fitted concentration of half-maximal effect
Summary of the method: as §1

[3] = qHTS of pediatric cancer cell lines to identify multiple opportunities for drug repurposing: Primary screen for RD cells (AID 1347104); note: nearly all actives have a fitted effect of over 55% in size; note: potency is the fitted concentration of half-maximal effect
Summary of the method: (§2)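 Following a 5-hour attachment period, cells at 500-1,000/well received compounds and were cultured for 48 hours. CellTiter-Glo was added and luminescence read to estimate viable, metabolically active cells.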

[4] = qHTS of pediatric cancer cell lines to identify multiple opportunities for drug repurposing: Primary screen for MG 63 (6-TG R) cells (AID 1347105); note: nearly all actives have a fitted effect of over 50% in size; note: potency is the fitted concentration of half-maximal effect
Summary of the method: as §2

[5] = qHTS of pediatric cancer cell lines to identify multiple opportunities for drug repurposing: Primary screen for control Hh wild type fibroblast cells (AID 1347106); note: nearly all actives have a fitted effect of over 55% in size; note: potency is the fitted concentration of half-maximal effect
Summary of the method: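 Cells (500-1,000/well) in growth media were settled 5 h at 37 degrees C, then given compounds for 48 h. Viability was read as CellTiter-Glo luminescence. Primary runs used MIPE at 11 points (0.78 nM-46 µM) and NPC at 8 points (0.59 nM-46 µM); follow-ups used 11 points.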

[6] = qHTS of pediatric cancer cell lines to identify multiple opportunities for drug repurposing: Primary screen for Rh30 cells (AID 1347107); note: nearly all actives have a fitted effect of over 75% in size; note: potency is the fitted concentration of half-maximal effect
Summary of the method: (§3)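 Viability after 48 h compound treatment at 37C, 500-1,000 cells/well, read as ATP luminescence with CellTiter-Glo. Primary screens used 11-point (MIPE, 0.78 nM-46 µM) or 8-point (NPC, 0.59 nM-46 µM) final concentrations; follow-up screens used 11-point dilutions.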

[7] = qHTS of pediatric cancer cell lines to identify multiple opportunities for drug repurposing: Primary screen for Rh41 cells (AID 1347108); note: nearly all actives have a fitted effect of over 70% in size; note: potency is the fitted concentration of half-maximal effect
Summary of the method: as §2

[8] = qHTS of pediatric cancer cell lines to identify multiple opportunities for drug repurposing: Confirmatory screen for NB1643 cells (AID 1347109); note: nearly all actives have a fitted effect of over 45% in size; note: potency is the fitted concentration of half-maximal effect
Summary of the method: as §3

[9] = qHTS of pediatric cancer cell lines to identify multiple opportunities for drug repurposing: Confirmatory screen for A673 cells (AID 1347110); details: A673 Ewing sarcoma cell viability; note: potency is the fitted concentration of half-maximal effect; nearly all actives have a fitted effect of over 65% in size
Summary of the method: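 Concentration-response curves came straight from titrations: 11 points (0.78 nM to 46 µM) for MIPE and several concentrations (0.59 nM to 46 µM) for NPC in primary, 11 points in follow-up. Readout: ATP luminescence at 48 h.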

[10] = qHTS of pediatric cancer cell lines to identify multiple opportunities for drug repurposing: Confirmatory screen for SK-N-MC cells (AID 1347111); details: SK-N-MC cell viability;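 note: potency is the fitted concentration of half-maximal effect; cells exposed to compound for 48 h before the readout; nearly all actives have a fitted effect of over 70% in size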
Summary of the method: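 SK-N-MC cells at 500-1,000 cells/well in growth media were pre-incubated 5 h, then exposed to compounds at 11-point dilutions for 48 h at 37 degrees C, 5% CO2. Viability was read as CellTiter-Glo luminescence.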

[11] = qHTS of pediatric cancer cell lines to identify multiple opportunities for drug repurposing: Confirmatory screen for BT-12 cells (AID 1347112); note: nearly all actives have a fitted effect of over 55% in size; note: potency is the fitted concentration of half-maximal effect
Summary of the method: as §3

[12] = qHTS of pediatric cancer cell lines to identify multiple opportunities for drug repurposing: Confirmatory screen for LAN-5 cells (AID 1347113); note: nearly all actives have a fitted effect of over 65% in size; note: potency is the fitted concentration of half-maximal effect
Summary of the method: as §3

[13] = qHTS of pediatric cancer cell lines to identify multiple opportunities for drug repurposing: Confirmatory screen for DAOY cells (AID 1347114); note: nearly all actives have a fitted effect of over 65% in size; note: potency is the fitted concentration of half-maximal effect
Summary of the method: (§4)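 Viability measured as metabolically active cells via CellTiter-Glo luminescence following 48 hours of compound exposure, 11-point dilutions in confirmatory testing. 500-1,000 cells/well plated 5 hours before dosing; controls were DMSO and 2.3 µM bortezomib.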

[14] = qHTS of pediatric cancer cell lines to identify multiple opportunities for drug repurposing: Confirmatory screen for NB-EBc1 cells (AID 1347115); note: nearly all actives have a fitted effect of over 45% in size; note: potency is the fitted concentration of half-maximal effect
Summary of the method: as §3

[15] = qHTS of pediatric cancer cell lines to identify multiple opportunities for drug repurposing: Confirmatory screen for SJ-GBM2 cells (AID 1347116); note: nearly all actives have a fitted effect of over 60% in size; note: potency is the fitted concentration of half-maximal effect
Summary of the method: as §4

[16] = qHTS of pediatric cancer cell lines to identify multiple opportunities for drug repurposing: Confirmatory screen for BT-37 cells (AID 1347117); details: BT-37 pediatric cancer cells, viability; note: potency is the fitted concentration of half-maximal effect; nearly all actives have a fitted effect of over 55% in size
Summary of the method: as §3

[17] = qHTS of pediatric cancer cell lines to identify multiple opportunities for drug repurposing: Confirmatory screen for TC32 cells (AID 1347118); details: TC32 Ewing sarcoma cells viability qHTS; note: potency is the fitted concentration of half-maximal effect; nearly all actives have a fitted effect of over 65% in size
Summary of the method: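 TC32 cells, 500-1,000/well in growth medium, compound-treated 48 h at 37 °C; viability from CellTiter-Glo luminescence. Primary screen: MIPE 11-point (0.78 nM–46 µM final), NPC 8-point (0.59 nM–46 µM final); confirmatory at 11-point dilutions.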

[18] = qHTS of pediatric cancer cell lines to identify multiple opportunities for drug repurposing: Confirmatory screen for MG 63 (6-TG R) cells (AID 1347119); note: nearly all actives have a fitted effect of over 55% in size; note: potency is the fitted concentration of half-maximal effect
Summary of the method: as §3

[19] = qHTS of pediatric cancer cell lines to identify multiple opportunities for drug repurposing: Primary screen for Rh18 cells (AID 1347102); note: nearly all actives have a fitted effect of over 65% in size; note: potency is the fitted concentration of half-maximal effect
Summary of the method: as §3

[20] = qHTS of pediatric cancer cell lines to identify multiple opportunities for drug repurposing: Confirmatory screen for control Hh wild type fibroblast cells (AID 1347121); note: nearly all actives have a fitted effect of over 70% in size
Summary of the method: as §3

Measured: Potency

CCOc1ccc2nc(S(N)(=O)=O)sc2c1
inactive: [1] | [2] | [3] | [4] | [5] | [6] | [7]

O=Cc1ccc(O)c(O)c1O
inactive: [1] | [2] | [4] | [5] | [6] | [7]

COC(=O)c1nc(Cl)c(Cl)nc1N
active: [1] 2.19 µM | [2] 0.872 µM | [3] 5.96 µM | [4] 8.41 µM | [6] 21.1 µM | [7] 3.76 µM | [8] 3.69 µM | [9] 0.293 µM | [10] 1.17 µM | [11] 2.08 µM | [12] 3.29 µM | [13] 1.65 µM | [14] 16.5 µM | [15] 2.08 µM | [16] 1.47 µM | [17] 2.33 µM | [18] 2.93 µM
inactive: [5]

O=C(CCN1CCN(CCO)CC1)N1c2ccccc2Sc2ccc(C(F)(F)F)cc21
inactive: [1] | [19] | [2] | [3] | [4] | [5] | [6] | [7]

CCCCCCCCCCCC(=O)[O][Sn]([CH2]CCC)([CH2]CCC)[O]C(=O)CCCCCCCCCCC
inactive: [1] | [19] | [2] | [3] | [4] | [5] | [6] | [7]

N=C(N)N
inactive: [1] | [2] | [3] | [4] | [5] | [6] | [7]

CO[C@@]1(NC(=O)Cc2cccs2)C(=O)N2C(C(=O)O)=C(COC(N)=O)CS[C@@H]21
inactive: [19] | [2] | [3] | [4] | [5] | [6] | [7]

COc1cccc2c1C(=O)c1c(O)c3c(c(O)c1C2=O)C[C@@](O)(C(=O)CO)C[C@@H]3O[C@H]1C[C@H](N)[C@H](O[C@@H]2CCCCO2)[C@H](C)O1
active: [1] 1.55 µM | [19] 15 µM | [2] 0.777 µM | [3] 8.41 µM | [4] 0.841 µM | [7] 8.41 µM | [9] 3.29 µM | [10] 1.65 µM | [11] 13.1 µM | [13] 11.7 µM | [14] 3.29 µM | [15] 14.7 µM | [16] 1.17 µM | [17] 0.465 µM

Nc1ccc(O)c(C(=O)O)c1
inactive: [1] | [2] | [3] | [4] | [5] | [6] | [7]

Cc1ccc2c(n1)Oc1ccc(C(C)C(=O)OCC(=O)N(C)C)cc1C2 (centres undefined)
inactive: [1] | [2] | [3] | [4] | [5] | [6] | [7]

CC(N)C(=O)OC(C)(C)Cc1ccc(Cl)cc1 (centres undefined)
inactive: [1] | [19] | [3] | [4] | [5] | [6] | [7]

CN1CC(=O)N/C1=N/C(=O)Nc1cccc(Cl)c1
inactive: [1] | [19] | [2] | [3] | [4] | [5] | [6] | [7]

Cc1nc2ccccc2n1Cc1ccc(Cl)cc1
inactive: [19] | [3] | [4] | [5] | [6]
active: [2] 3.47 µM

CCCCCCCC/C=C/C(=O)O
inactive: [1] | [2] | [3] | [4] | [5] | [6] | [7]

Nc1c(CC(=O)O)cccc1C(=O)c1ccc(Br)cc1
inactive: [1] | [19] | [2] | [3] | [4] | [5] | [6] | [7]

O=C(O)Cc1ccc(-c2ccccc2)cc1
inactive: [1] | [19] | [2] | [3] | [4] | [5] | [6] | [7]

Cc1c(Nc2ncccc2C(=O)O)cccc1C(F)(F)F
inactive: [1] | [19] | [2] | [3] | [5] | [6] | [7]

Cc1c(N)c(=O)n(-c2ccccc2)n1C
inactive: [1] | [2] | [3] | [4] | [5] | [6] | [7]

CC(=O)SCC(CC(=O)c1ccc(C)cc1)C(=O)O (centres undefined)
inactive: [1] | [2] | [3] | [4] | [5] | [6] | [7]

CCC1C(=O)OCC1Cc1cncn1C (centres undefined)
inactive: [1] | [2] | [3] | [4] | [5] | [6] | [7]

C=CCCCCCCCCC(=O)O
inactive: [1] | [19] | [2] | [3] | [4] | [5] | [6] | [7]

S=c1[nH]c2ccccc2s1
inactive: [1] | [2] | [4] | [5] | [6] | [7]

c1ccc2sc(SSc3nc4ccccc4s3)nc2c1
inactive: [1] | [2] | [3] | [4] | [6] | [7]

Cc1ccc(C(=O)c2ccc(CC(=O)O)n2C)cc1
inactive: [1] | [19] | [2] | [3] | [4] | [5] | [6] | [7]

CN(C)CCn1nnnc1SCC1=C(C(=O)O)N2C(=O)[C@@H](NC(=O)Cc3csc(N)n3)[C@H]2SC1
inactive: [1] | [19] | [2] | [3] | [4] | [5] | [6] | [7]

c1ccc2sc(SN3CCOCC3)nc2c1
inactive: [1] | [2] | [3] | [4] | [5] | [6] | [7]

O=C(CS)Nc1ccccc1
active: [5] 16.8 µM | [7] 21.1 µM
inactive: [1] | [2] | [4] | [6]

O=C(Nc1ccc(C(=O)O)c(O)c1)c1ccccc1
inactive: [1] | [19] | [2] | [3] | [4] | [5] | [6] | [7]

CCOC(=O)c1ccccc1O
active: [8] 14.7 µM | [9] 3.29 µM | [10] 1.65 µM | [17] 1.47 µM
not listed: [1] | [11] | [12] | [15] | [16] | [18]
inactive: all other assays above

O=C(/C=C/c1ccccc1)NCCO
inactive: [19] | [2] | [3] | [4] | [5] | [6] | [7]

COc1cc2c3cc1Oc1cc(ccc1O)C[C@@H]1c4c(cc(OC)c(O)c4Oc4ccc(cc4)C[C@@H]3N(C)CC2)CC[N+]1(C)C
inactive: [19] | [2] | [3] | [4] | [5] | [6] | [7]

CCCCCCOc1ccccc1C(N)=O
inactive: [19] | [3] | [4] | [5] | [6] | [7]

Nc1ccc(O)c([N+](=O)[O-])c1
inactive: [19] | [2] | [3] | [4] | [5] | [6] | [7]

NCCO
inactive: [19] | [2] | [3] | [4] | [5] | [6] | [7]

COc1ccc(-c2cc(=S)ss2)cc1
inactive: [19] | [3] | [4] | [5] | [6] | [7]

Nc1ccc([N+](=O)[O-])cc1O
active: [9] 2.14 µM | [17] 7.59 µM
not listed: [1] | [2] | [3] | [4] | [5] | [10] | [16]
inactive: all other assays above

CCCCCCCCCCCCCCCCCC(=O)O
inactive: [2] | [3] | [4] | [5] | [6] | [7]

O=C(O)c1cc(O)c(O)c(O)c1
inactive: [2] | [3] | [4] | [5] | [6] | [7]

CCCCCCCCCCCCCCCC(=O)OC(C)C
inactive: [19] | [2] | [3] | [4] | [5] | [6] | [7]
